Drawing on PubChem BioAssay (NCI), this text covers growth for nine compounds.

The structures appear in SMILES notation. Compounds without any hit were thinned out: in the full panel of roughly 83,000, 20% have a hit.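 Percent growth is the endpoint: 0 to 100 indicates growth inhibition (40 means 60% inhibition), 0 means no net growth, and negative values indicate cell death.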 Values without a mark were called inactive. Calls of active or inactive are those of the source. How the source made its calls: active means growth percent below 10; inactive means the rest.

Test systems include HCT-15 colon; HT29 colon; SNB-75 CNS; SNB-19 CNS; PC-3 prostate; SK-MEL-5 melanoma; UACC-62 melanoma; LOX IMVI melanoma; SK-MEL-28 melanoma; SK-MEL-2 melanoma; EKVX NSCLC; SN12C renal; UO-31 renal; TK-10 renal; ACHN renal; CAKI-1 renal; A498 renal; CCRF-CEM leukemia; U251 CNS; MOLT-4 leukemia.
Test in all cases: NCI-60 one-dose screen, 48 h (100 = growth as untreated, 0 = no growth, -100 = all killed)
Holding throughout (conditions): 10 µM unless noted

For the compound `Cc1c2oc3c(C)ccc(C(=O)OC(C)C4NC(=O)C(C(C)C)N(C)C(=O)CN(C)C(=O)C5CCCN5C(=O)C(C(C)C)NC4=O)c3nc-2c(C(=O)OC(C)C2NC(=O)C(C(C)C)N(C)C(=O)CN(C)C(=O)C3CCCN3C(=O)C(C(C)C)NC2=O)c(N)c1=O` (stereo not given), the growth in the assay on HCT-15 colon was 7.36% (active); with HT29 colon it was -29.2% (active); in the assay on SNB-75 CNS, -73.8% (active); in the assay on SNB-19 CNS, 3.31% (active); in the assay on PC-3 prostate, 10.4%; with SK-MEL-5 melanoma, -92% (active). In addition, the growth was -71% (active) in the assay on UACC-62 melanoma; 4.35% (active) in the assay with LOX IMVI melanoma; -20.8% (active) in the assay with SK-MEL-28 melanoma; -64.8% (active) in the assay with SK-MEL-2 melanoma; 5.92% (active) with EKVX NSCLC; 7.77% (active) in the assay on SN12C renal. The growth was -8.49% (active) with UO-31 renal; -7.83% (active) in the assay with TK-10 renal; 1.27% (active) with ACHN renal; 3.24% (active) in the assay on CAKI-1 renal; -75.4% (active) in the assay with A498 renal; 18.4% in the assay with CCRF-CEM leukemia.

Consider `C/C(=C\CCc1ccoc1)CC/C=C(\C)CCCN1CCOCC1`, for which the growth in the assay with HCT-15 colon was 23.8%; with HT29 colon, 22.7%; in the assay with SNB-75 CNS, 60.9%; in the assay with SNB-19 CNS, 67.5%; in the assay on U251 CNS, 44.3%; with PC-3 prostate it was 55.9%. For the same compound, the growth with SK-MEL-2 melanoma was 78.7%; with SN12C renal, 70.5%; with UO-31 renal it was 52.3%; with TK-10 renal it was 61.3%; in the assay with ACHN renal it was 76.3%; with CAKI-1 renal, 58.3%. Also, the growth in the assay on A498 renal is 75.7%; in the assay on CCRF-CEM leukemia, 29.6%; in the assay with MOLT-4 leukemia, 54.2%.

Turning to `C[C@]12CC[C@H](O)CC1=CC[C@@H]1[C@@H]2CC[C@]2(C)C(c3cccnc3)=CC[C@@H]12`, the growth in the assay with HCT-15 colon was 56.8%; with HT29 colon, 24%; in the assay with SNB-75 CNS it was 52.4%; in the assay with SNB-19 CNS, 72.7%; in the assay on U251 CNS it was 67%; in the assay with SK-MEL-5 melanoma, 25.9%. The growth in the assay on UACC-62 melanoma is 53.2%; in the assay with LOX IMVI melanoma it was 74.5%; in the assay with SK-MEL-28 melanoma, 33.8%; with SK-MEL-2 melanoma, 27.6%; in the assay with EKVX NSCLC, 38.8%; in the assay with SN12C renal, 91%. In addition, the growth in the assay on UO-31 renal was 36.9%; with TK-10 renal, 93.6%; in the assay on ACHN renal, 61%; in the assay with A498 renal, 64.4%; with CCRF-CEM leukemia, 51.3%; in the assay with MOLT-4 leukemia it was 34.1%.

Take `CN1CCC[C@@H]1CCO[C@](C)(c1ccccc1)c1ccc(Cl)cc1`: the growth with HCT-15 colon was 62.2%; with HT29 colon, 17.3%; with SNB-75 CNS it was 52.3%; in the assay with SNB-19 CNS, 99.5%; in the assay with U251 CNS it was 64.3%; in the assay with PC-3 prostate it was 66.2%. The growth in the assay with UACC-62 melanoma was 37.2%; in the assay on LOX IMVI melanoma, 70.7%; in the assay with SK-MEL-2 melanoma it was 90.4%; with EKVX NSCLC, 69.3%; in the assay with SN12C renal, 66.5%; in the assay on UO-31 renal it was 36.9%. Besides, the growth was 65.9% with ACHN renal, 71% with CAKI-1 renal, 88.1% with A498 renal and 65.2% in the assay with CCRF-CEM leukemia.

Turning to `COC(=O)[C@H]1[C@H]2C[C@@H]3c4[nH]c5cc(OC)ccc5c4CCN3C[C@H]2C[C@@H](OC(=O)/C=C/c2cc(OC)c(OC)c(OC)c2)[C@@H]1OC`, the growth with HCT-15 colon was 39.9%; in the assay with HT29 colon, -66.1% (active); in the assay with SNB-75 CNS, 47.2%; in the assay with SNB-19 CNS it was 49.9%; in the assay on U251 CNS, 17.4%; with PC-3 prostate, 44.6%. Also, the growth with LOX IMVI melanoma is 26.8%; in the assay on SK-MEL-28 melanoma, 109%; with SK-MEL-2 melanoma, 66.2%; in the assay on EKVX NSCLC, 90.4%; in the assay with SN12C renal, 63.3%; in the assay with UO-31 renal, 69.2%. Besides, the growth with TK-10 renal is 46.4%; with ACHN renal, 68.5%; in the assay with CAKI-1 renal, 30.9%; in the assay with A498 renal, 81.7%; in the assay with CCRF-CEM leukemia, 5.36% (active); in the assay with MOLT-4 leukemia, 8.49% (active).

Turning to `C[C@H]1O[C@@H](O[C@H]2[C@@H](O)C[C@H](O[C@H]3[C@@H](O)C[C@H](O[C@H]4CC[C@]5(C)C6CC[C@]7(C)[C@@H](C8=CC(=O)OC8)CC[C@]7(O)C6CC[C@@H]5C4)O[C@@H]3C)O[C@@H]2C)C[C@H](O)[C@@H]1O` (stereo not given in full), the growth with HCT-15 colon was -85.6% (active); with HT29 colon, -89.8% (active); with SNB-75 CNS, -80.8% (active); in the assay with SNB-19 CNS, -100% (active); in the assay on PC-3 prostate, -24.1% (active); in the assay on SK-MEL-5 melanoma, -100% (active). In addition, the growth in the assay on UACC-62 melanoma is -82.4% (active); with LOX IMVI melanoma, -100% (active); in the assay with SK-MEL-28 melanoma, -51.5% (active); in the assay with SK-MEL-2 melanoma, -68.5% (active); in the assay on EKVX NSCLC, -98.4% (active); with SN12C renal it was -52.4% (active). The growth in the assay with UO-31 renal is -90.4% (active); in the assay on ACHN renal it was -68% (active); in the assay on CAKI-1 renal it was -92.6% (active); in the assay on A498 renal it was -28.5% (active); in the assay on CCRF-CEM leukemia, -58.6% (active); with MOLT-4 leukemia it was -36.9% (active).

Turning to `COC(=O)Nc1ccc2ccc3c(NC(=O)OC)ccc4ccc1c2c43` (tested in a mixture with another compound), the growth is 35.6% in the assay on HCT-15 colon; 30.6% in the assay on HT29 colon; 50.7% with SNB-75 CNS; 60.8% in the assay with SNB-19 CNS; 48.4% in the assay on PC-3 prostate; 37.3% in the assay with SK-MEL-5 melanoma. Further, the growth was 41.5% in the assay on UACC-62 melanoma; 32.9% with LOX IMVI melanoma; 73.3% in the assay on SK-MEL-28 melanoma; 52.8% with SK-MEL-2 melanoma; 68.1% with EKVX NSCLC; 68.4% in the assay on SN12C renal. For the same compound, the growth in the assay with UO-31 renal was 42.1%; in the assay with TK-10 renal it was 85.9%; in the assay on ACHN renal, 59%; with CAKI-1 renal, 50.7%; in the assay on CCRF-CEM leukemia, 54.4%; with MOLT-4 leukemia, 35%.

On to `O=C(COc1ccc(/C=C2\Cc3ccccc3C2=O)cc1)c1ccc(Cl)cc1`, for which the growth in the assay with HCT-15 colon is 96.1%; with HT29 colon it was 109%; in the assay on SNB-75 CNS, 94.5%; in the assay with SNB-19 CNS it was 95.7%; in the assay on U251 CNS, 93.7%; with PC-3 prostate, 92.1%. Besides, the growth in the assay on UACC-62 melanoma was 95.2%; in the assay on LOX IMVI melanoma it was 92.8%; with SK-MEL-28 melanoma it was 117%; in the assay with UO-31 renal it was -7.83% (active); with TK-10 renal it was 133%; in the assay on ACHN renal, 107%. Moreover, the growth is 78.2% in the assay with CAKI-1 renal, 108% in the assay on A498 renal, 95.2% in the assay on CCRF-CEM leukemia and 95.9% in the assay with MOLT-4 leukemia.

On to `Nc1nc(NC2CC2)c2ncn(C3C=CC(CO)C3)c2n1` (stereo not given), for which the growth was 107% in the assay on HCT-15 colon; 101% in the assay on HT29 colon; 117% in the assay with SNB-75 CNS; 112% in the assay with SNB-19 CNS; 102% with U251 CNS; 119% with PC-3 prostate. For the same compound, the growth in the assay with UACC-62 melanoma was 83.6%; in the assay with LOX IMVI melanoma, 103%; with SK-MEL-28 melanoma, 118%; in the assay on SK-MEL-2 melanoma it was 89.4%; in the assay on EKVX NSCLC, 115%; with SN12C renal it was 98.2%. The growth is 96.4% with TK-10 renal; 103% with ACHN renal; 90.4% in the assay on CAKI-1 renal; 104% in the assay with A498 renal; 97.3% with CCRF-CEM leukemia; 76.9% with MOLT-4 leukemia.
